Experimental findings from the supplement of paper PMC10127200 are described below.

Common to all, as to assay: Euclidean distance of Cell Painting phenotypic profile (signed KS, 77 features) to DMSO centroid (dimensionless distance); 5 or 10 uM (library dependent); higher = stronger phenotypic change vs DMSO (phenoactivity)
What all share (conditions): 48 h

In experiment [1] the test system is 786-O. Put shortly:
(§1)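 Five cancer lines, together with a healthy fibroblast line, received library compounds for 48 h at a library-dependent 10 or 5 uM and 0.1% DMSO final. Harmony then derived 77 features from confocal 20X images (9 fields/well) of the stained cells, scoring each as a signed Kolmogorov-Smirnov statistic against same-plate vehicle wells. After plate-position correction, correlation weighting and replicate averaging at the top dose, phenoactivity was taken as each profile's Euclidean distance to the median vehicle profile.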

The test system of experiment [2] is A549. The procedure, abridged:
as §1

Experiment [3] concerns DU145. The procedure, abridged:
as §1

Experiment [4] has as its system FB. Put shortly: as §1
Experiment [5] concerns HEPG2. The procedure, abridged:
as §1

Experiment [6] has as its system OVCAR4. The procedure, abridged:
as §1

SMILES strings stand for the structures. Where a name gives a salt, the structure may show the parent alone.

Consider `COc1cccc(OC)c1C(=O)OCc1cc(O)ccc1O[C@@H]1O[C@H](CO)[C@@H](O)[C@H](O)[C@H]1O` [Curculigoside], for which the Euclidean distance amounted to 0.665 in experiment [1]; 0.731 in experiment [2]; 0.819 in experiment [3]; 0.662 in experiment [4]; 0.446 in experiment [5]; 1.36 in experiment [6].
As to `O=c1[nH]c(=O)n([C@H]2C[C@H](O)[C@@H](CO)O2)cc1F` [Floxuridine], the Euclidean distance in experiment [1] worked out at 1.86; in experiment [2], 3; in experiment [3], 2.5; in experiment [4] it was 1.73; in experiment [5], 2.61; in experiment [6] it was 2.71.
In the case of `CO/N=C(\C(=O)N[C@@H]1C(=O)N2C(C(=O)O)=C(CSc3nnnn3C)CS[C@H]12)c1csc(N)n1` [Cefmenoxime hydrochloride], the Euclidean distance in experiment [1] was found to be 0.657; in experiment [2] it was 0.643; in experiment [3] it was 1.22; in experiment [4] it was 0.686; in experiment [5], 0.775; in experiment [6], 0.594.
Turning to `CC1(C)Cc2c(sc(NC(=O)c3ccn[nH]3)c2C(N)=O)C(C)(C)O1`, the Euclidean distance in experiment [1] turned out to be 0.808; in experiment [2], 0.814; in experiment [3] it was 1.54; in experiment [4], 1.43; in experiment [5], 0.816; in experiment [6] it was 1.06.
`CC(C)OC(=O)C1=CN(C(=O)c2ccc(F)c(F)c2)CC(C)(C)c2c1[nH]c1ccccc21`: the Euclidean distance in experiment [1] is 0.816; in experiment [2] it was 0.896; in experiment [3], 0.818; in experiment [4] it was 0.982; in experiment [5], 1.22; in experiment [6], 1.07.
Consider `O=c1c2ccccc2nc2n1CCc1c-2[nH]c2ccccc12` [Rutaecarpine], for which the Euclidean distance stood at 0.752 in experiment [1]; 1.05 in experiment [2]; 1.52 in experiment [3]; 1.22 in experiment [4]; 1.08 in experiment [5]; 1.48 in experiment [6].
Consider `CN(C)CCCN1c2ccccc2CCc2ccccc21` [Imipramine HCl], for which the Euclidean distance in experiment [1] turned out to be 1.05; in experiment [2] it was 0.896; in experiment [3], 1.15; in experiment [4] it was 1.55; in experiment [5], 1.13; in experiment [6] it was 1.33.
Take `CCN(c1cc(-c2ccc(CN3CCOCC3)cc2)cc(C(=O)NCc2c(C)cc(C)[nH]c2=O)c1C)C1CCOCC1` [Tazemetostat (EPZ-6438)]: the Euclidean distance in experiment [1] is 0.99; in experiment [2], 1.2; in experiment [3], 0.651; in experiment [4], 0.92; in experiment [5], 0.489; in experiment [6], 1.16.
`O=C(NCCO[N+](=O)[O-])c1cccnc1` [Nicorandil]: the Euclidean distance in experiment [1] worked out at 1.26; in experiment [2], 0.857; in experiment [3], 1.26; in experiment [4] it was 1.09; in experiment [5], 0.784; in experiment [6] it was 1.38.
Regarding `O=c1cc(-c2ccc(O)c(O)c2)oc2cc(O)cc(O)c12` [Luteolin], the Euclidean distance in experiment [1] was found to be 1.39; in experiment [2], 1.21; in experiment [3], 2.73; in experiment [4], 1.9; in experiment [5], 1.36; in experiment [6] it was 1.27.
Consider `CC(=O)OCC(=O)[C@@]1(O)[C@H](C)C[C@H]2[C@@H]3CCC4=CC(=O)C=C[C@]4(C)[C@@]3(F)[C@@H](O)C[C@@]21C` [Dexamethasone Acetate], for which the Euclidean distance in experiment [1] was 1.08; in experiment [2], 2.1; in experiment [3] it was 2.41; in experiment [4], 1.85; in experiment [5] it was 0.691; in experiment [6], 1.67.
With `N[C@@H](Cc1cc(I)c(Oc2ccc(O)c(I)c2)c(I)c1)C(=O)O` [Triiodothyronine], the Euclidean distance worked out at 1.04 in experiment [1]; 1.57 in experiment [2]; 1.08 in experiment [3]; 0.968 in experiment [4]; 0.865 in experiment [5]; 1.58 in experiment [6].
Consider `CCCS(=O)(=O)Nc1ccc(F)c(C(=O)c2c[nH]c3ncc(-c4ccc(Cl)cc4)cc23)c1F` [Vemurafenib (PLX4032. RG7204)], for which the Euclidean distance in experiment [1] was 1.14; in experiment [2] it was 1.53; in experiment [3], 1.68; in experiment [4], 1.23; in experiment [5], 2.32; in experiment [6], 1.06.
`COc1cc(Nc2ncc(F)c(Nc3ccc4c(n3)N(COP(=O)(O)O)C(=O)C(C)(C)O4)n2)cc(OC)c1OC` [Fostamatinib (R788)]: the Euclidean distance in experiment [1] worked out at 2.67; in experiment [2], 4.8; in experiment [3], 3.08; in experiment [4], 3.33; in experiment [5], 2.44; in experiment [6], 3.7.
`CCCCCOc1ccccc1/C(=C\SC)n1ccnc1` [Neticonazole Hydrochloride]: the Euclidean distance was determined as 1.28 in experiment [1]; 1.44 in experiment [2]; 0.848 in experiment [3]; 0.825 in experiment [4]; 1.31 in experiment [5]; 1.05 in experiment [6].
Regarding `O=C(c1ccc(F)cc1)C1CCN(CCn2c(=O)[nH]c3ccccc3c2=O)CC1` [Ketanserin], the Euclidean distance in experiment [1] was 1.44; in experiment [2], 0.68; in experiment [3] it was 0.898; in experiment [4], 0.767; in experiment [5] it was 0.883; in experiment [6] it was 1.08.
For the compound `NCCCC[C@H](NC(=O)[C@@H]1CCCN1C(=O)[C@@H]1CSSC[C@H](NC(=O)CNC(=O)CNC(=O)CN)C(=O)N[C@@H](Cc2ccc(O)cc2)C(=O)N[C@@H](Cc2ccccc2)C(=O)N[C@@H](CCC(N)=O)C(=O)N[C@@H](CC(N)=O)C(=O)N1)C(=O)NCC(N)=O` [Terlipressin Acetate], the Euclidean distance stood at 1.69 in experiment [1]; 0.833 in experiment [2]; 1.36 in experiment [3]; 0.976 in experiment [4]; 0.531 in experiment [5]; 1.15 in experiment [6].
As to `CN(C)c1ccc2c(c1)Sc1cc(N(C)C)ccc1N2` [TRx0237 (LMTX) mesylate], the Euclidean distance was determined as 2.79 in experiment [1]; 3.35 in experiment [2]; 2.69 in experiment [3]; 3.38 in experiment [4]; 2.95 in experiment [5]; 2.88 in experiment [6].
`CC(C)CN(C[C@@H](OP(=O)(O)O)[C@H](Cc1ccccc1)NC(=O)O[C@H]1CCOC1)S(=O)(=O)c1ccc(N)cc1` [Fosamprenavir calcium salt]: the Euclidean distance in experiment [1] was found to be 1.44; in experiment [2] it was 0.901; in experiment [3] it was 1.21; in experiment [4], 0.737; in experiment [5] it was 0.527; in experiment [6], 1.41.
`Cc1cccc(C)c1NC(=O)c1cc(S(N)(=O)=O)c(Cl)cc1O` [Xipamide]: the Euclidean distance turned out to be 1.51 in experiment [1]; 0.665 in experiment [2]; 0.648 in experiment [3]; 1.08 in experiment [4]; 0.576 in experiment [5]; 1.08 in experiment [6].
With `CO[C@H]1/C=C/O[C@@]2(C)Oc3c(C)c(O)c4c(O)c(c(/C=N/N5CCN(C)CC5)c(O)c4c3C2=O)NC(=O)/C(C)=C\C=C\[C@H](C)[C@H](O)[C@@H](C)[C@@H](O)[C@@H](C)[C@H](OC(C)=O)[C@@H]1C` [Rifampin], the Euclidean distance was 1.56 in experiment [1]; 0.64 in experiment [2]; 1.44 in experiment [3]; 1.36 in experiment [4]; 2.28 in experiment [5]; 1.14 in experiment [6].
In the case of `Cc1cc(C2CCCCC2)n(O)c(=O)c1` [Ciclopirox], the Euclidean distance was determined as 2.74 in experiment [1]; 2.85 in experiment [2]; 2.81 in experiment [3]; 3.29 in experiment [4]; 3.45 in experiment [5]; 3.51 in experiment [6].
As to `O=C1NC(=O)C(c2ccccc2)(c2ccccc2)N1` [Phenytoin], the Euclidean distance in experiment [1] was found to be 0.857; in experiment [2] it was 0.495; in experiment [3] it was 1; in experiment [4], 1.34; in experiment [5] it was 0.945; in experiment [6], 0.752.
